Records with an inconclusive call do not appear. Unless noted, calls come from the whole dose curve; as a rule, active = well fitted curve in either direction with a large enough effect (not every such curve was filed as active); inconclusive = small, poorly fitted or top-dose-only effect, or another doubt; inactive = flat fitted curve, though single readings scatter.
How the values were obtained:
[1] = AP1 Signaling Pathway (AID 357); conditions: ME-180 AP-1-bla reporter, EGF-induced, beta-lactamase ratio, 5 h; at 17.2 µM (top of the series) unless noted;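 note: ME-180 reporter cells stimulated with EGF at its EC50 level; % is set by controls: 0 for no effect and ±100 for the full control effect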
Method in brief: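 Beta-lactamase reporter under AP-1 response element, ME-180 background. Stimulus: EC50 EGF. Compound exposure 5 h, 37 °C. Detection: CCF4, 2.5 h RT, 460/530 nm. Values: AC50 from titration.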

[2] = NFAT Signaling Pathway (AID 444); conditions: Jurkat NFAT-bla M1, carbachol, beta-lactamase ratio, 5 h; at 17.2 µM (top of the series) unless noted;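 note: carbachol stimulus at about its EC50 of 1 µM final; % is set by controls: 0 for no effect and ±100 for the full control effect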
Method in brief: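 Jurkat cells with NFAT-driven β-lactamase reporter and co-expressed M1 receptor, stimulated with carbachol (final 1 uM, ~EC50), compound titration, 5 h at 37 °C. CCF4 loaded 1 h at RT; 460/530 nm ratio gave %activity and AC50.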

[3] = Stat Signaling Pathway (AID 446); conditions: ME-180 (cervical carcinoma) SIE beta-lactamase reporter, IL-6 stimulated, 5 h; at 17.2 µM (top of the series) unless noted;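 note: ME-180 cervical cancer cells given 40 pM IL-6 alongside compound; SIE-controlled beta-lactamase reporter measured as 460/530 nm FRET emission ratio; % is set by controls: 0 for no effect and ±100 for the full control effect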
Method in brief: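 Emission at 460 and 530 nm (excitation 405 nm) reports SIE-controlled beta-lactamase in ME-180 cells. Cells received compound with 40 pM IL-6 for 5 hrs at 37 C; data scaled between 300 pM IL-6 and 125 nM JAK-inhibitor controls.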

[4] = target: Glucocorticoid receptor (Homo sapiens) (UniProt P04150); assay: GR-GFP Redistribution (AID 450;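 active = compounds whose dose series gives a full or clear partial fitted curve of increased nuclear translocation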; note: potency is the fitted concentration of half-maximal effect)
Glucocorticoid receptor (Homo sapiens), sequence (P04150 whole entry, looked up): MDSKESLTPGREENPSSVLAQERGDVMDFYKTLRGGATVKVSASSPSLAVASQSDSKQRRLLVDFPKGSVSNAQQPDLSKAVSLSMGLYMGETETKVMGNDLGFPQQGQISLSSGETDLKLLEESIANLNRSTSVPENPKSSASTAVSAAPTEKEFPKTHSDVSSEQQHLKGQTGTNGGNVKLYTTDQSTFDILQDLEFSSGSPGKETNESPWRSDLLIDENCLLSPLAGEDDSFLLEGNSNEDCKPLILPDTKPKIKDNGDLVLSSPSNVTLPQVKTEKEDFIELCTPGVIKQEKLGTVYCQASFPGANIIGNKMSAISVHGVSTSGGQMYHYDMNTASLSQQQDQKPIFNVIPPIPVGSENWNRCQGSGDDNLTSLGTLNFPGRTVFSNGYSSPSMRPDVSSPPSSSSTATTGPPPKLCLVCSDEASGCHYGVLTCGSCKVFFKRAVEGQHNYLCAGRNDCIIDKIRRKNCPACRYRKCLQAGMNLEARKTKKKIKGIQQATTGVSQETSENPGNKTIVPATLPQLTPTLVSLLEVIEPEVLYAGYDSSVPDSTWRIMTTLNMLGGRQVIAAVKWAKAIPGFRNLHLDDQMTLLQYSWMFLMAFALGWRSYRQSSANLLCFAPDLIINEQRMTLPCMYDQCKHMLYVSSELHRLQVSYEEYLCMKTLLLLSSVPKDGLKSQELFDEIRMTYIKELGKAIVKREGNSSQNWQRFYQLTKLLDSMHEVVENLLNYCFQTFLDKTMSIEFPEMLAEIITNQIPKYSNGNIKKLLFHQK

O=C(Nc1ccc2c(c1)OCCO2)c1ccc(Br)o1
inactive: activity change, negative = inhibition [1] -1.9% | activity change, negative = inhibition [2] 6.17% | activity, negative = inhibition [3] 6.03% | Potency [4] > 20.6 µM

Cc1cc(C)n(-c2c(F)c(F)c(CN3CCCCC3)c(F)c2F)n1
inactive: activity change, negative = inhibition [1] -3.48% | activity change, negative = inhibition [2] -27.9% | activity, negative = inhibition [3] 5.23% | Potency [4] > 20.6 µM

Cc1c(C2Nc3ccccc3NC3=C2C(=O)CC(C)(C)C3)cnn1C (stereo not given)
inactive: activity change, negative = inhibition [1] -9.46% | activity change, negative = inhibition [2] -5.95% | activity, negative = inhibition [3] 14.2% | Potency [4] > 20.6 µM

COC(=O)c1ccc(C2/C(=C(\O)c3ccc4c(c3)OCCO4)C(=O)C(=O)N2CCCN(C)C)cc1 (stereo not given)
inactive: activity change, negative = inhibition [1] 10.1% | activity change, negative = inhibition [2] 5.87% | activity, negative = inhibition [3] -5.8% | Potency [4] > 20.6 µM

CSc1nc(NC(C)=O)nc(C)c1Cl
inactive: activity change, negative = inhibition [1] 11.1% | activity change, negative = inhibition [2] -9.42% | activity, negative = inhibition [3] 3.48% | Potency [4] > 20.6 µM

O=C(CCN1CCc2ccccc21)c1ccc2c(c1)OCCO2
inactive: activity change, negative = inhibition [1] 7.14% | activity change, negative = inhibition [2] -15.2% | activity, negative = inhibition [3] 2.96% | Potency [4] > 20.6 µM

CCOCCN(C(=O)COC)c1cccc(OC)c1
inactive: activity change, negative = inhibition [1] 20.2% | activity change, negative = inhibition [2] 2.78% | activity, negative = inhibition [3] 6.59% | Potency [4] > 20.6 µM

c1nc(NC2CCCCC2)c2[nH]cnc2n1
inactive: activity change, negative = inhibition [1] -4.39% | activity change, negative = inhibition [2] 2.42% | activity, negative = inhibition [3] -29.4% | Potency [4] > 20.6 µM

O=C(c1cncc(Br)c1)N1CCCc2ccccc21
inactive: activity change, negative = inhibition [1] 2.83% | activity change, negative = inhibition [2] -6.51% | activity, negative = inhibition [3] -1.14% | Potency [4] > 20.6 µM

CC(=O)[C@H]1CC[C@H]2[C@@H]3CCC4=CC(=O)CC[C@]4(C)[C@H]3[C@H](O)C[C@]12C
inactive: activity change, negative = inhibition [1] -0.48% | activity change, negative = inhibition [2] 2.54% | activity, negative = inhibition [3] 2.53% | Potency [4] > 20.6 µM

COc1ccccc1N1CCN(C2CCN(C(=O)c3cc(OC)c(OC)c(OC)c3)CC2)CC1
inactive: activity change, negative = inhibition [1] 12.5% | activity change, negative = inhibition [2] 4.07% | activity, negative = inhibition [3] 10.4% | Potency [4] > 20.6 µM

CCOc1ccc2nc(NC(NC(C)=O)(C(=O)OC)C(F)(F)F)sc2c1 (stereo not given)
inactive: activity change, negative = inhibition [1] 5.71% | activity change, negative = inhibition [2] 0.18% | activity, negative = inhibition [3] -4.87% | Potency [4] > 20.6 µM

Cc1cc(=O)oc(C)c1C(=O)NCC(C)C
inactive: activity change, negative = inhibition [1] 0.878% | activity change, negative = inhibition [2] -1.32% | activity, negative = inhibition [3] 8.66% | Potency [4] > 20.6 µM

COC(=O)C(NC(=O)c1ccccc1)(Nc1nccs1)C(F)(F)F (stereo not given)
inactive: activity change, negative = inhibition [1] 6.27% | activity change, negative = inhibition [2] 2.67% | activity, negative = inhibition [3] 5.62% | Potency [4] > 20.6 µM

COc1ccccc1NC(=O)CSc1nnc(-c2ccc(NC(C)=O)cc2)n1C
inactive: activity change, negative = inhibition [1] -3.49% | activity change, negative = inhibition [2] -2.99% | activity, negative = inhibition [3] -0.879% | Potency [4] > 20.6 µM

CC1(C)CC(=O)C2=C(C1)OC(N)=C(C#N)C21C(=O)N(CN2CCOCC2)c2ccccc21 (stereo not given)
inactive: activity change, negative = inhibition [1] 15.6% | activity change, negative = inhibition [2] 1.95% | activity, negative = inhibition [3] 5.03% | Potency [4] > 20.6 µM

CCOC(=O)CSc1nc(-c2ccc3c(c2)OCO3)ccc1C#N
inactive: activity change, negative = inhibition [1] 7.89% | activity change, negative = inhibition [2] 18.5% | activity, negative = inhibition [3] 4.79% | Potency [4] > 20.6 µM

CC(C(=O)NC(=O)NCc1ccccc1)N1C(=O)c2ccccc2C1=O (stereo not given)
inactive: activity change, negative = inhibition [1] -0.38% | activity change, negative = inhibition [2] -0.399% | activity, negative = inhibition [3] 14.7% | Potency [4] > 20.6 µM

c1ccc(OCc2nn3c(C4CCCCC4)nnc3s2)cc1
inactive: activity change, negative = inhibition [1] -8.37% | activity change, negative = inhibition [2] 0.0415% | activity, negative = inhibition [3] 8.07% | Potency [4] > 20.6 µM

COc1cccc(N2CCN(C(=O)c3ccc(=O)oc3)CC2C)c1 (stereo not given)
inactive: activity change, negative = inhibition [1] 26.8% | activity change, negative = inhibition [2] -28.2% | activity, negative = inhibition [3] -1.83% | Potency [4] > 20.6 µM

CC(=O)c1c(OCC(=O)O)ccc2c(C)cc(=O)oc12
inactive: activity change, negative = inhibition [1] 15% | activity change, negative = inhibition [2] -8.66% | activity, negative = inhibition [3] 13.1% | Potency [4] > 20.6 µM

Cc1nnc(SCC(=O)N2CCC(C(N)=O)CC2)s1
inactive: activity change, negative = inhibition [1] 4.41% | activity change, negative = inhibition [2] 5.46% | activity, negative = inhibition [3] 7.13% | Potency [4] > 20.6 µM

COc1ccc(/C(O)=C2/C(=O)C(=O)N(c3nc(C)c(C)s3)C2c2ccco2)cc1 (stereo not given)
inactive: activity change, negative = inhibition [1] -13.8% | activity change, negative = inhibition [2] 21.3% | activity, negative = inhibition [3] -14.6% | Potency [4] > 20.6 µM

Cc1ccc(C(=O)C2=C(O)C(=O)N(c3ncccn3)C2c2cccc(Cl)c2)o1 (stereo not given)
inactive: activity change, negative = inhibition [1] -1.15% | activity change, negative = inhibition [2] 24.9% | activity, negative = inhibition [3] -7.64% | Potency [4] > 20.6 µM

N#CC1=C(C=Nc2ccccc2O)CCC1
inactive: activity change, negative = inhibition [1] 12.3% | activity change, negative = inhibition [2] 8.46% | activity, negative = inhibition [3] -1.34% | Potency [4] > 20.6 µM

Reference: PubChem BioAssay (NCATS)
